In PubChem BioAssay AID1159580 (chemical genetic matrix, 2015):
Values joined by “and” are separate entries in the source; they are usually repeats but may differ in a detail not shown here. Equal entries are not always repeated. In all, about 5,500 compounds went through this assay and about 2,000 (36%) were called active. Inconclusive results (about 18%) are left out. Rule as the data show it: active = normalized growth mostly below about 0.91 (no sharp cut-off); inconclusive = no clear call, values can overlap the other calls; inactive = mostly above about 0.92. This is one part of the list.

Assay: chemical genetic growth profiling, strain panel (AID 1159580);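 also: tested at 20 µM; growth read once vehicle control cultures reached saturation at 30 °C; 1 = growth at the plate median or of vehicle wells; lower values mean less growth of the strain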
Settings: S. cerevisiae deletion strains, growth OD

Measured: normalized growth

C[C@]12CCC(=O)C=C1C=CC1C2CC[C@@]2(C)C1CC[C@@]21CCC(=O)O1 (stereo partly specified)
inactive: locus YAL013W, strain DEP1, stronger effect = lower value 0.956 | locus YAL021C, strain ccr4, stronger effect = lower value 0.971 | locus YAL026C, strain drs2, stronger effect = lower value 0.97 | locus YAL030W, strain snc1, stronger effect = lower value 0.974 | locus YBL061C, strain skt5, stronger effect = lower value 0.977 | locus YBR009C, strain hhf1, stronger effect = lower value 0.962 | locus YBR021W, strain FUR4, stronger effect = lower value 1 | locus YBR023C, strain chs3, stronger effect = lower value 0.979 | locus YBR171W, strain sec66, stronger effect = lower value 0.966 | locus YBR229C, strain ROT2, stronger effect = lower value 0.979 | locus YBR231C, strain swc5, stronger effect = lower value 0.989 | locus YBR279W, strain paf1, stronger effect = lower value 0.983 | locus YCL011C, strain gbp2, stronger effect = lower value 0.968 | locus YCL016C, strain dcc1, stronger effect = lower value 0.976 | locus YCL029C, strain bik1, stronger effect = lower value 0.949 | locus YCL061C, strain MRC1, stronger effect = lower value 0.954 | locus YCL069W, strain vba3, stronger effect = lower value 0.974 | locus YCR088W, strain abp1, stronger effect = lower value 0.974 | locus YDL005C, strain med2, stronger effect = lower value 0.98 | locus YDL035C, strain GPR1, stronger effect = lower value 0.962 | locus YDL040C, strain nat1, stronger effect = lower value 0.977 | locus YDL074C, strain BRE1, stronger effect = lower value 0.872 | locus YDL185W, strain tfp1, stronger effect = lower value 0.967 | locus YDR001C, strain nth1, stronger effect = lower value 0.952 | locus YDR069C, strain doa4, stronger effect = lower value 0.984 | locus YDR101C, strain arx1, stronger effect = lower value 0.955 | locus YDR150W, strain NUM1, stronger effect = lower value 0.985 | locus YDR159W, strain sac3, stronger effect = lower value 0.901 | locus YDR195W, strain ref2 1.12 | locus YDR297W, strain sur2, stronger effect = lower value 0.981 | locus YDR318W, strain mcm21, stronger effect = lower value 0.956 | locus YDR334W, strain swr1, stronger effect = lower value 0.977 | locus YDR335W, strain msn5, stronger effect = lower value 0.976 | locus YDR388W, stronger effect = lower value 0.969 | locus YEL003W, strain gim4, stronger effect = lower value 0.962 | locus YEL037C, strain rad23, stronger effect = lower value 0.971 | locus YEL061C, strain CIN8 (second series), stronger effect = lower value 0.967 | locus YEL061C, strain CIN8, stronger effect = lower value 0.978 | locus YER015W, strain faa2, stronger effect = lower value 0.979 | locus YER016W, strain bim1, stronger effect = lower value 0.975 | locus YER110C, stronger effect = lower value 0.965 | locus YER111C, strain swi4, stronger effect = lower value 0.962 | locus YER155C, strain BEM2 (second series), stronger effect = lower value 0.988 | locus YER155C, strain BEM2, stronger effect = lower value 0.996 | locus YER167W, strain BCK2, stronger effect = lower value 0.956 | locus YFR010W, strain ubp6, stronger effect = lower value 0.986 | locus YGL078C, strain dbp3, stronger effect = lower value 0.985 | locus YGL167C, strain pmr1, stronger effect = lower value 0.968 | locus YGL173C, strain kem1, stronger effect = lower value 0.953 | locus YGL227W, strain vid30, stronger effect = lower value 0.988 | locus YGL240W, strain doc1, stronger effect = lower value 0.992 | locus YGL248W, strain PDE1, stronger effect = lower value 0.919 | locus YGL253W, strain hxk2, stronger effect = lower value 0.947 | locus YGR135W, strain pre9, stronger effect = lower value 0.936 | locus YGR252W, strain gcn5, stronger effect = lower value 0.969 | locus YHR013C, strain ard1, stronger effect = lower value 0.901 | locus YHR027C, strain rpn1, stronger effect = lower value 0.982 | locus YHR030C, strain SLT2, stronger effect = lower value 0.948 and 0.967 | locus YHR079C, strain IRE1 (second series), stronger effect = lower value 0.971 | locus YHR079C, strain IRE1, stronger effect = lower value 0.98 | locus YHR094C, strain hxt1, stronger effect = lower value 0.974 | locus YHR129C, strain ARP1, stronger effect = lower value 0.939 | locus YHR142W, strain chs7, stronger effect = lower value 0.922 | locus YHR200W, strain rpn10, stronger effect = lower value 0.984 | locus YIL066C, strain RNR3, stronger effect = lower value 0.95 | locus YIL073C, strain SPO22, stronger effect = lower value 0.948 | locus YIL125W, strain kgd1, stronger effect = lower value 0.979 | locus YIR030C, strain dcg1, stronger effect = lower value 0.979 | locus YJL092W, strain hpr5, stronger effect = lower value 0.963 | locus YJL095W, strain BCK1 (second series), stronger effect = lower value 0.984 | locus YJL095W, strain BCK1, stronger effect = lower value 0.807 and 0.975 | locus YJL115W, strain asf1, stronger effect = lower value 0.971 | locus YJL129C, strain trk1, stronger effect = lower value 0.95 | locus YJL134W, strain LCB3, stronger effect = lower value 0.982 | locus YJL154C, strain vps35, stronger effect = lower value 0.979 | locus YJL164C, strain tpk1, stronger effect = lower value 0.946 | locus YJL166W, strain qcr8, stronger effect = lower value 0.993 | locus YJL168C, strain set2, stronger effect = lower value 0.969 | locus YJL187C, strain SWE1 (second series), stronger effect = lower value 0.931 | locus YJL187C, strain SWE1, stronger effect = lower value 0.973 | locus YJR043C, strain POL32, stronger effect = lower value 1.06 | locus YJR066W, strain TOR1, stronger effect = lower value 0.951 | locus YKL009W, strain mrt4, stronger effect = lower value 0.948 | locus YKL068W, stronger effect = lower value 0.966 | locus YKL085W, strain MDH1 (second series), stronger effect = lower value 0.971 | locus YKL085W, strain MDH1, stronger effect = lower value 0.971 | locus YKL160W, strain elf1, stronger effect = lower value 0.982 | locus YKR026C, strain gcn3, stronger effect = lower value 0.98 | locus YKR091W, strain srl3, stronger effect = lower value 0.969 | locus YLL001W, strain dnm1, stronger effect = lower value 0.983 | locus YLL026W, stronger effect = lower value 0.989 | locus YLL041C, strain sdh2, stronger effect = lower value 0.983 | locus YLR027C, strain aat2, stronger effect = lower value 0.994 | locus YLR058C, strain SHM2, stronger effect = lower value 0.959 | locus YLR102C, strain apc9, stronger effect = lower value 0.973 | locus YLR113W, strain HOG1, stronger effect = lower value 0.934 | locus YLR221C, strain rsa3, stronger effect = lower value 0.956 | locus YLR258W, strain gsy2, stronger effect = lower value 0.964 | locus YLR268W, strain sec22, stronger effect = lower value 0.914 | locus YLR320W, strain mms22, stronger effect = lower value 0.9 | locus YLR330W, strain CHS5, stronger effect = lower value 0.938 | locus YLR342W, strain FKS1, stronger effect = lower value 0.961 | locus YLR357W, strain rsc2, stronger effect = lower value 1.01 | locus YLR370C, strain arc18, stronger effect = lower value 0.969 | locus YLR371W, strain rom2, stronger effect = lower value 0.975 | locus YLR384C, strain iki3, stronger effect = lower value 0.993 | locus YML016C, strain PPZ1, stronger effect = lower value 0.973 | locus YML032C, strain rad52, stronger effect = lower value 0.971 | locus YML120C, strain ndi1, stronger effect = lower value 0.971 | locus YML124C, strain tub3, stronger effect = lower value 0.986 | locus YMR058W, strain fet3, stronger effect = lower value 0.964 | locus YMR078C, strain ctf18, stronger effect = lower value 0.973 | locus YMR125W, strain sto1, stronger effect = lower value 0.985 | locus YMR129W, stronger effect = lower value 0.973 | locus YMR205C, strain PFK2, stronger effect = lower value 0.938 | locus YMR223W, strain ubp8, stronger effect = lower value 0.941 | locus YMR231W, strain pep5, stronger effect = lower value 0.99 | locus YNL067W, strain RPL9B, stronger effect = lower value 0.937 | locus YNL071W, strain lat1, stronger effect = lower value 0.927 | locus YNL128W, strain TEP1, stronger effect = lower value 0.965 | locus YNL153C, strain GIM3, stronger effect = lower value 0.953 | locus YNL183C, strain NPR1, stronger effect = lower value 0.928 | locus YNL209W, strain ssb2, stronger effect = lower value 0.985 | locus YNL233W, strain BNI4, stronger effect = lower value 0.923 | locus YNL248C, strain rpa49, stronger effect = lower value 0.912 | locus YNL250W, strain rad50, stronger effect = lower value 0.981 | locus YNL271C, strain bni1, stronger effect = lower value 0.968 | locus YNL298W, strain CLA4, stronger effect = lower value 0.955 | locus YNL322C, strain KRE1 (second series), stronger effect = lower value 0.991 | locus YNL322C, strain KRE1, stronger effect = lower value 0.997 | locus YNR049C, strain mso1, stronger effect = lower value 0.947 | locus YOL012C, strain htz1 0.991 | locus YOL147C, strain pex11, stronger effect = lower value 0.971 | locus YOR001W, strain rrp6, stronger effect = lower value 1 | locus YOR061W, strain CKA2, stronger effect = lower value 0.958 | locus YOR069W, strain VPS5, stronger effect = lower value 0.975 | locus YOR070C, strain gyp1, stronger effect = lower value 0.969 | locus YOR080W, strain dia2, stronger effect = lower value 0.979 | locus YOR083W, strain WHI5, stronger effect = lower value 0.975 | locus YOR106W, strain vam3, stronger effect = lower value 0.961 | locus YOR136W, strain idh2, stronger effect = lower value 0.963 | locus YOR144C, strain elg1, stronger effect = lower value 0.976 | locus YOR231W, strain MKK1, stronger effect = lower value 0.97 | locus YOR265W, strain rbl2, stronger effect = lower value 0.983 | locus YOR290C, strain snf2, stronger effect = lower value 0.947 | locus YOR316C, strain cot1, stronger effect = lower value 0.968 | locus YPL051W, strain arl3, stronger effect = lower value 0.969 | locus YPL055C, strain LGE1, stronger effect = lower value 0.909 | locus YPL078C, strain atp4, stronger effect = lower value 0.975 | locus YPL106C, strain sse1, stronger effect = lower value 0.994 | locus YPL240C, strain hsp82, stronger effect = lower value 0.998 | locus YPL241C, strain CIN2, stronger effect = lower value 0.991 | locus YPL256C, strain CLN2, stronger effect = lower value 0.946 | locus YPR119W, strain clb2, stronger effect = lower value 0.981 | locus YPR141C, strain kar3, stronger effect = lower value 0.947 | locus YPR167C, strain met16, stronger effect = lower value 0.967 | strain wtn01, stronger effect = lower value 0.902
active: locus YDL101C, strain DUN1, stronger effect = lower value 0.877 | locus YDL192W, strain arf1, stronger effect = lower value 0.866 | locus YDR137W, strain rgp1, stronger effect = lower value 0.75 | locus YDR162C, strain NBP2, stronger effect = lower value 0.584 | locus YDR392W, strain spt3, stronger effect = lower value 0.662 | locus YDR502C, strain sam2, stronger effect = lower value 0.914 | locus YGL086W, strain mad1, stronger effect = lower value 0.917 | locus YKR001C, strain vps1, stronger effect = lower value 0.788 | locus YLR039C, strain RIC1, stronger effect = lower value 0.588 | locus YLR262C, strain YPT6 (second series), stronger effect = lower value 0.792 | locus YLR262C, strain YPT6, stronger effect = lower value 0.525 | locus YLR342W, strain FKS1 (second series), stronger effect = lower value 0.785 | locus YLR418C, strain cdc73, stronger effect = lower value 0.702 | locus YMR307W, strain GAS1, stronger effect = lower value 0.597 | locus YNL307C, strain MCK1, stronger effect = lower value 0.831 | locus YNR052C, strain pop2, stronger effect = lower value 0.906 | locus YOR184W, strain ser1, stronger effect = lower value 0.724 | locus YOR270C, strain vph1, stronger effect = lower value 0.771 | locus YPR163C, strain tif3, stronger effect = lower value 0.867
